# Measured values taken from PubChem BioAssay (NCATS).
# Results filed as inconclusive are left out. Calls of active or inactive are those of the source.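 The calls were made as follows, unless noted: active = compounds whose dose series gives a full or clear partial fitted curve of increased nuclear translocation; inconclusive = weak partial curve or effect only at the top dose; inactive = no dose-dependent translocation response.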
# Tested on: not listed separately
# Assay: NFAT Signaling Pathway (AID 444; active = well fitted curve in either direction with a large enough effect, not every such curve was filed as active;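 also: carbachol stimulus at about its EC50 of 1 µM final; % is scaled to controls: 0 for no effect and ±100 for the full control effect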)
# Details: Jurkat NFAT-bla M1, carbachol, beta-lactamase ratio, 5 h; at 17.2 µM (top of the series) unless noted
# Summary of the method: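 Read-out: CCF4 FRET ratio (460 nm/530 nm) after 1 h RT dye loading, used for %activity and AC50 from titration series. Cells: Jurkat NFAT-β-lactamase/M1 line, treated with compound plus 1 uM carbachol for 5 h, 37 °C.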
row,SMILES,"activity change, negative = inhibition"
1,O=C(/C=C/c1ccccc1)c1ccccc1,-14.4% (inactive)
2,COc1cc(-c2nn3c(COc4ccccc4)nnc3s2)cc(OC)c1OC,11.1% (inactive)
3,CC(=O)c1ccc(O)c(CO)c1,-1.78% (inactive)
4,CCn1cc(C(=O)NCc2ccccn2)c(=O)c2cc(F)c(N3CCN(C)CC3)cc21,-29.8% (inactive)
5,Cc1cccc(OCc2nc(C)cc(=O)[nH]2)c1,-0.73% (inactive)
6,COC(=O)/C(=C1/Oc2cc(C)oc(=O)c2S1)C(F)(F)F,-131% (active)
7,COc1ccccc1C1/C(=C(/O)c2ccc(OC(C)C)cc2)C(=O)C(=O)N1c1cc(C)on1 (stereo not drawn),27.8% (inactive)
8,CSc1nc(N2CCCC2)c2c(c1C#N)CC(C)(C)OC2,-19.8% (inactive)
9,CC(C)CC(NC(=O)OC(C)(C)C)C(=O)NCc1ccccc1 (stereo not drawn),-25.8% (inactive)
10,O=C(NO)c1ccccc1O,-9.27% (inactive)
11,CCOC(=O)CSC1=C(C#N)C(=O)NC(c2ccc(OC)c(OC)c2)S1 (stereo not drawn),-123% (active)
12,CCOC(=O)c1[nH]c2cc3c(cc2c1NC(=O)CN1CCc2ccccc2C1)OCO3,-10.9% (inactive)
13,c1ccc2c(c1)[nH]c1c(N3CCC4(CC3)OCCO4)ncnc12,7.49% (inactive)
14,CCOC(=O)CSc1nc(N)c(C#N)c(-c2ccc(OC)cc2)c1C#N,2.57% (inactive)
15,COC(=O)C1C(=O)CC(C)(O)C(C(=O)OC)C1c1ccccc1F (stereo not drawn),-0.943% (inactive)
16,Cc1cc(=O)oc(C)c1C(=O)NCC(C)NC(=O)c1c(C)cc(=O)oc1C (stereo not drawn),10.2% (inactive)
17,COCc1cc(C)nc(SCC(=O)Nc2ccc(C)c(C)c2)c1C#N,3.23% (inactive)
18,Cc1cc(=O)oc(C)c1C(=O)NCCN1CCOCC1,7.8% (inactive)
19,CN(CCCCCC(=O)/C=N/O)Cc1ccccc1,-28% (inactive)
20,O=C1CC(c2ccccc2)n2nc(NS(=O)(=O)c3ccccc3)nc2N1 (stereo not drawn),-10.9% (inactive)

row,SMILES,"activity change, negative = inhibition"
1,Cc1nn(-c2cccc(Cl)c2)c2c1C(c1ccncc1)C(C#N)=C(N)O2 (stereo not drawn),-16.8% (inactive)
2,C=C(Br)CN1CCN(CC(=C)Br)CC1,-10.3% (inactive)
3,Cc1ccc(Oc2nc3c(c(=O)n(Cc4ccccc4F)c(=O)n3C)n2C)cc1,11.5% (inactive)
4,CSc1nc2sc3c(c2c(=O)n1C1CCCCC1)CCN(C)C3,-81.1% (active)
5,Cc1ccnc(N2CCN(c3c4c(c(C#N)c5nc6ccccc6n35)CCC4)CC2)c1,-1.93% (inactive)
6,CCc1ccc(NC(=O)CSC2=C(C#N)C(c3ccc4c(c3)OCO4)CC(=O)N2)cc1 (stereo not drawn),-5.09% (inactive)
7,CCN(CC)CCCN1C(=O)C(=O)/C(=C(/O)c2ccc3c(c2)CC(C)O3)C1c1ccncc1 (stereo not drawn),13.1% (inactive)
8,O=C(Cc1ccccc1)Nc1cccc(-c2nnc(-c3ccco3)o2)c1,11.7% (inactive)
9,CCCCOc1cccc(-c2nnc(N)s2)c1,7.5% (inactive)
10,Cc1ccc(SCc2[nH]nc3c2C(c2ccc(C)o2)C(C#N)=C(N)O3)cc1 (stereo not drawn),-18.9% (inactive)
11,CCOC(=O)CCc1c(C)c(C#N)c2[nH]c3ccccc3n2c1=O,-0.365% (inactive)
12,COc1cc2nc(-c3ccccc3)nc(N3CCCC3)c2cc1OC,-11.3% (inactive)
13,CC1(C)Cc2c(C#N)c(NCCc3ccccc3)nc(-c3ccco3)c2CO1,80.9% [activator] (active)
14,COc1ccccc1C(=O)N1CCN(Cc2ccc3c(c2)OCO3)CC1,-10.5% (inactive)
15,CC1(C)C2CCC1(C)C(OC(=O)CC(=O)O)C2 (stereo not drawn),8.38% (inactive)
16,CCCCc1nc(NCCNC(=O)c2ccco2)c(C#N)c2c1CSC(C)(C)C2,12.2% (inactive)
17,O=C(NCCN1CCCCC1)c1ccc(=O)oc1,6.11% (inactive)
18,Cn1c(=O)cc(NCc2ccccc2)[nH]c1=O,-6.77% (inactive)
19,Clc1ccc(SCc2cn3ccsc3n2)cc1,9.85% (inactive)

# Target: Glucocorticoid receptor (Homo sapiens) (UniProt P04150)
# Sequence (P04150 whole entry, looked up): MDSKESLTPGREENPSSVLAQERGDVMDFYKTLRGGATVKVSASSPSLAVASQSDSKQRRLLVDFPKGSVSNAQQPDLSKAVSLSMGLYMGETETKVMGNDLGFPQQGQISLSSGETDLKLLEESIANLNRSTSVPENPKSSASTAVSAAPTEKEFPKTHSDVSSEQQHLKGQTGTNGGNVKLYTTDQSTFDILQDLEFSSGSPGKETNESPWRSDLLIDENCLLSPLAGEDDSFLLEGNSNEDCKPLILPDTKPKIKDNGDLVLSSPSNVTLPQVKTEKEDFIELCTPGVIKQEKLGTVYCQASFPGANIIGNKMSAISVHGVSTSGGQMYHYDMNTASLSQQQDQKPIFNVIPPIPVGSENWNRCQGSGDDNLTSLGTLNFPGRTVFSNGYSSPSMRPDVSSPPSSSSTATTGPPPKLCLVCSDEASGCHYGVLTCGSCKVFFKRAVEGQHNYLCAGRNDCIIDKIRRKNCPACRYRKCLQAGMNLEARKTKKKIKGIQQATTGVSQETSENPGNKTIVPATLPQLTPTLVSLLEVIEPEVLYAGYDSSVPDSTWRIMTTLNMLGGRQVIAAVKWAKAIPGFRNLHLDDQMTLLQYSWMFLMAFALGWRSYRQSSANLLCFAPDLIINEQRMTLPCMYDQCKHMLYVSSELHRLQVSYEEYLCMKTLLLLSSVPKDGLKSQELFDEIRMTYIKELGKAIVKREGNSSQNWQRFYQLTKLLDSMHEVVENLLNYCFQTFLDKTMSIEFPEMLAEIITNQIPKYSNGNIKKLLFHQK
# Assay: GR-GFP Redistribution (AID 450); also: potency is read from the fitted curve at half-maximal effect
# Details: U2OS GR-GFP nuclear translocation, laser cytometry, 2 h; series mostly up to 20.6 µM
row,SMILES,Potency
1,O=C(/C=C/c1ccccc1)c1ccccc1,> 20.6 µM (inactive)
2,COc1cc(-c2nn3c(COc4ccccc4)nnc3s2)cc(OC)c1OC,> 20.6 µM (inactive)
3,CC(=O)c1ccc(O)c(CO)c1,> 20.6 µM (inactive)
4,CCn1cc(C(=O)NCc2ccccn2)c(=O)c2cc(F)c(N3CCN(C)CC3)cc21,> 20.6 µM (inactive)
5,Cc1cccc(OCc2nc(C)cc(=O)[nH]2)c1,> 20.6 µM (inactive)
6,COC(=O)/C(=C1/Oc2cc(C)oc(=O)c2S1)C(F)(F)F,> 20.6 µM (inactive)
7,COc1ccccc1C1/C(=C(/O)c2ccc(OC(C)C)cc2)C(=O)C(=O)N1c1cc(C)on1 (stereo not drawn),> 20.6 µM (inactive)
8,CSc1nc(N2CCCC2)c2c(c1C#N)CC(C)(C)OC2,> 20.6 µM (inactive)
9,CC(C)CC(NC(=O)OC(C)(C)C)C(=O)NCc1ccccc1 (stereo not drawn),> 20.6 µM (inactive)
10,O=C(NO)c1ccccc1O,> 20.6 µM (inactive)
11,CCOC(=O)CSC1=C(C#N)C(=O)NC(c2ccc(OC)c(OC)c2)S1 (stereo not drawn),> 20.6 µM (inactive)
12,CCOC(=O)c1[nH]c2cc3c(cc2c1NC(=O)CN1CCc2ccccc2C1)OCO3,> 20.6 µM (inactive)
13,c1ccc2c(c1)[nH]c1c(N3CCC4(CC3)OCCO4)ncnc12,> 20.6 µM (inactive)
14,CCOC(=O)CSc1nc(N)c(C#N)c(-c2ccc(OC)cc2)c1C#N,> 20.6 µM (inactive)
15,COC(=O)C1C(=O)CC(C)(O)C(C(=O)OC)C1c1ccccc1F (stereo not drawn),> 20.6 µM (inactive)
16,Cc1cc(=O)oc(C)c1C(=O)NCC(C)NC(=O)c1c(C)cc(=O)oc1C (stereo not drawn),> 20.6 µM (inactive)
17,COCc1cc(C)nc(SCC(=O)Nc2ccc(C)c(C)c2)c1C#N,> 20.6 µM (inactive)
18,Cc1cc(=O)oc(C)c1C(=O)NCCN1CCOCC1,> 20.6 µM (inactive)
19,CN(CCCCCC(=O)/C=N/O)Cc1ccccc1,> 20.6 µM (inactive)
20,O=C1CC(c2ccccc2)n2nc(NS(=O)(=O)c3ccccc3)nc2N1 (stereo not drawn),> 20.6 µM (inactive)

row,SMILES,Potency
1,Cc1nn(-c2cccc(Cl)c2)c2c1C(c1ccncc1)C(C#N)=C(N)O2 (stereo not drawn),> 20.6 µM (inactive)
2,C=C(Br)CN1CCN(CC(=C)Br)CC1,> 20.6 µM (inactive)
3,Cc1ccc(Oc2nc3c(c(=O)n(Cc4ccccc4F)c(=O)n3C)n2C)cc1,> 20.6 µM (inactive)
4,CSc1nc2sc3c(c2c(=O)n1C1CCCCC1)CCN(C)C3,> 20.6 µM (inactive)
5,Cc1ccnc(N2CCN(c3c4c(c(C#N)c5nc6ccccc6n35)CCC4)CC2)c1,> 20.6 µM (inactive)
6,CCc1ccc(NC(=O)CSC2=C(C#N)C(c3ccc4c(c3)OCO4)CC(=O)N2)cc1 (stereo not drawn),> 20.6 µM (inactive)
7,CCN(CC)CCCN1C(=O)C(=O)/C(=C(/O)c2ccc3c(c2)CC(C)O3)C1c1ccncc1 (stereo not drawn),> 20.6 µM (inactive)
8,O=C(Cc1ccccc1)Nc1cccc(-c2nnc(-c3ccco3)o2)c1,> 20.6 µM (inactive)
9,CCCCOc1cccc(-c2nnc(N)s2)c1,> 20.6 µM (inactive)
10,Cc1ccc(SCc2[nH]nc3c2C(c2ccc(C)o2)C(C#N)=C(N)O3)cc1 (stereo not drawn),> 20.6 µM (inactive)
11,CCOC(=O)CCc1c(C)c(C#N)c2[nH]c3ccccc3n2c1=O,> 20.6 µM (inactive)
12,COc1cc2nc(-c3ccccc3)nc(N3CCCC3)c2cc1OC,> 20.6 µM (inactive)
13,CC1(C)Cc2c(C#N)c(NCCc3ccccc3)nc(-c3ccco3)c2CO1,> 20.6 µM (inactive)
14,COc1ccccc1C(=O)N1CCN(Cc2ccc3c(c2)OCO3)CC1,> 20.6 µM (inactive)
15,CC1(C)C2CCC1(C)C(OC(=O)CC(=O)O)C2 (stereo not drawn),> 20.6 µM (inactive)
16,CCCCc1nc(NCCNC(=O)c2ccco2)c(C#N)c2c1CSC(C)(C)C2,> 20.6 µM (inactive)
17,O=C(NCCN1CCCCC1)c1ccc(=O)oc1,> 20.6 µM (inactive)
18,Cn1c(=O)cc(NCc2ccccc2)[nH]c1=O,> 20.6 µM (inactive)
19,Clc1ccc(SCc2cn3ccsc3n2)cc1,> 20.6 µM (inactive)
